PubChem BioAssay AID1259336 (Sattelle Laboratory, UCL Respiratory, Division of Medicine, …, 2017)
Active and inactive are the calls of the source. Rule as the data show it: active = log2 fold change growth below about -1.8; inactive = the rest.

Experiment: C. elegans growth inhibition, whole organism, log2 fold change (AID 1259336);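 also: growth scored by imaging after five days at 20 °C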
Conditions: anthelmintic screen, hits give low values

log2 fold change growth, active:
O=C(Nc1ccc(F)c(-c2nc3ncc(-c4ccccc4)cc3[nH]2)c1)N1CCCC1 -5.81
Cc1cc(C(=O)Nc2ccc(-c3ccccc3)cc2)no1 -3.09

log2 fold change growth, inactive:
CC(C)(CN)c1nc(-c2ccc(Cl)c(O)c2)c(-c2ccnc(N)n2)[nH]1 -0.414
CNC(=O)c1cc(S(=O)(=O)N2CCN(c3ccccn3)CC2)cs1 -0.156
Nc1nccc2ccc(Oc3ccncc3)cc12 0.145
CN1CCN(S(=O)(=O)c2ccc(-c3ccc4c(Nc5ccc6n[nH]nc6c5)ccnc4c3)cc2)CC1 -0.667
N#Cc1ccc(-c2cnc(N)c(-c3ccc(C(N)=O)cc3)n2)cc1 -0.619
NCC(=O)N1CCn2c(nc(-c3ccccc3)c2Nc2ccc3c(c2)OCO3)C1 0.0553
COC(=O)c1c(NC(=O)c2cc3ccccc3oc2=O)sc2c1CCN(Cc1ccccc1)C2 -0.125
Nc1nc(N)c2c3c(sc2n1)CN(Cc1ccccc1)CC3 0.456
NS(=O)(=O)c1cccc(-c2ccc3ncc(N4CCOCC4)nc3c2)c1 -0.363
O=C(CN1CCOCC1)Nc1ccc2ncnc(Nc3ccc(OCc4cccc(F)c4)c(Cl)c3)c2c1 -0.76
COc1ccc(Oc2ccc([C@@H](C)N(C)c3ncc4c(N)nc(N)nc4n3)cc2)cc1 0.282
FC(F)(F)c1ccc(N(c2cccnc2)C2CCN(c3ccc(C(F)(F)F)cn3)CC2)cc1 -0.44
N#Cc1nc(-c2ccccc2)oc1S(=O)(=O)c1ccc(Cl)cc1 0.277
Cc1nn(C)cc1[C@H](C)Nc1nncc(-c2ccc(C(F)(F)F)cc2)n1 0.429
Cc1ccc2oc(-c3cc(NC(=O)Cc4ccccc4)ccc3Cl)nc2c1 0.272
CC1CCCN(C(=O)C(C)Nc2cc(Cl)ccc2N2CCOCC2)C1 (stereo not drawn) 0.538
Cc1cccc(Cn2ccc(NC(=O)c3ccc4c(c3)OCO4)n2)c1 -0.327
CCOc1ccc2cc(-c3nn(C(C)(C)C)c(N)c3C(N)=O)cnc2c1 -0.647
COc1cc(CN2CCC3(C=Cc4ccccc43)CC2)cc2c1OCO2 -0.677
CCC(=O)Nc1ccccc1C(=O)Nc1ccccn1 0.194
O=C(C1CCN(c2cc(-n3cccc3)ncn2)CC1)N1CCc2ccccc2C1 -0.11
CC(=O)Nc1ccc(-c2noc(C[C@H]3CCCN(Cc4cccc(F)c4C)C3)n2)cc1 0.251
CCN(CC)CCCN1CCN(C(=O)c2cccc(-c3noc(C(F)(F)F)n3)c2)CC1 -0.0333
c1ccc(-c2cc(N3CCCCC3)c3ccccc3n2)nc1 -1.36
Clc1ccc(Cl)c(CO[C@H]2CCCC[C@@H]2n2ccnc2)c1 0.0539
CCCn1c(NC(=O)c2ccc3ccccc3n2)nc2ccccc21 -0.0431
O=C(Nc1nc(-c2ccccn2)cs1)c1cncn1-c1ccccc1 -0.307
CCOc1ccccc1C(=O)Nc1cccc(-c2nc3ncccn3c2C)c1 -0.256
CNC(=O)[C@@H]1Cc2ccccc2N1C(=O)Cc1ccc(F)cc1 0.145
CCOc1ccc(OCC(=O)Nc2cc(C)cc(C)c2)cc1 -0.0899
C[C@H](C(N)=O)N1CCCC[C@@H]1c1ccc(OCc2cccc(F)c2)cc1 -0.0568
Cc1ccc2c(c1C)NC(=O)[C@]21NN=C(c2ccccc2)S1 -0.355
COc1ccc(CCN2CCC(NCc3cccc(N(C)C)c3)CC2)cc1 0.27
COc1ccc(-c2cncc3ccc(C(=O)NCCCn4ccnc4)nc23)cc1 0.283
CCCNC(=O)N1CCC2(CC1)CC(=O)c1cc(C)ccc1O2 -0.181
CCc1ccc([C@@H](NCc2nc(N)nc(N(C)C)n2)C(C)C)cc1 0.433
